Rows were chosen to be rich in hits. Some 3.4% of all compounds tested hit in one or more screens of this group.
MITF inh: MITF inhibitors, primary screen, biochemical, AlphaScreen, human; Microphthalmia-associated transcription factor (Homo sapiens), O75030; AlphaScreen MITF homodimerization, bead proximity signal; inhibition, % at 2.6 µM; 0.91% of 650,000 active; AID 1259374, 2018; in the data active means inhibition above about 50%
GPR151 ag: activators of human GPR151, primary screen, cell-based, PathHunter beta-arrestin, luminescence | G-protein coupled receptor 151 (Homo sapiens), Q8TDV0 | PathHunter beta-arrestin GPR151 cells | activation, % at 11.2 µM | 1% of 650,000 active; in the data active means activation above about 4.9%
Target sequence (Q8TDV0 whole entry, looked up): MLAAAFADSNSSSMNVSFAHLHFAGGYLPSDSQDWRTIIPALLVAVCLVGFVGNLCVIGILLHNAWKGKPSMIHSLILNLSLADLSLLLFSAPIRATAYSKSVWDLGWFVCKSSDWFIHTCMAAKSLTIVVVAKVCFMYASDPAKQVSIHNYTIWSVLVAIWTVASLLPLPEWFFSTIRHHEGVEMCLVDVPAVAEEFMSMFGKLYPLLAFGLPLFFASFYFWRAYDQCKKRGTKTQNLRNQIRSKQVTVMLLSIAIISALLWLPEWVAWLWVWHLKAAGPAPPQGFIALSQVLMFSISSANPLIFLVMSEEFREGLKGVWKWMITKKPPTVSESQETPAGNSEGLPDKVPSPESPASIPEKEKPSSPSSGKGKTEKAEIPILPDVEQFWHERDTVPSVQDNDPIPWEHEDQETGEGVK
TEAD-YAP inh: TEAD-YAP interaction inhibition, primary screen, TEAD-YAP interaction inhibitor project, luminescence, HEK-TIYL cells. 1.4% of 640,000 active. TEAD-Gal4/YAP UAS-luciferase luminescence. inhibition, % at 9.12 µM; in the data active means inhibition above about 32%
FBW7 activator: FBW7 E3 ligase activators, primary screen, biochemical, AlphaScreen, human | F-box/WD repeat-containing protein 7 (Homo sapiens), Q969H0 | AlphaScreen FBW7–phospho-cyclin E peptide binding, activator screen | normalized activity (activation), % at 26.1 µM | 0.13% of 650,000 active | AID 1259310, 2017; in the data active means normalized activity above about 1.9%;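 further: purified mutant Fbw7 with reduced substrate affinity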
Numbers stand for hits; n = inactive.

SMILES	MITF inh	GPR151 ag	TEAD-YAP inh	FBW7 activator
CCn1cc(Br)c(C(=O)Nc2cccc(F)c2)n1	n	n	n	n
COc1cc(C=O)ccc1OCCOCCOc1ccccc1OC(C)C	n	n	n	n
CNC(=O)Cn1ncc2c3ccccc3n(Cc3ccc(F)cc3)c2c1=O	n	n	n	n
O=C(O)c1cccc(N/N=C/c2cc(Br)cs2)c1	n	n	38	n
Cc1ccccc1CN1CCCN(C)CC1	n	n	n	n
COc1cc(OC)cc(C(=O)Nn2cnnc2)c1	n	n	n	n
O=C1CCCN1CCCNc1nc(NCCO)c2ncn(C3CCCCC3)c2n1	n	n	n	1.9
Clc1ccc2nc(NCCN3CCOCC3)nc(-c3ccccc3)c2c1	n	n	38.0	n
Cc1nn2c(=O)/c(=C/c3ccco3)sc2nc1=O	77	n	n	n
O=S(=O)(c1ccc(Br)cc1)N1CCSC1c1ccc(Cl)cc1 (configuration not stated)	n	n	n	n
Cc1ccccc1Cn1nc(C)c(NC(=O)c2cc(C3CC3)on2)c1C	n	n	n	2.1
c1cc(-n2cnc3c(NCCN4CCOCC4)nc(N4CCOCC4)nc32)cs1	n	n	56	n
COC(=O)c1ccc2nc(-c3cccc(N)c3)cn2c1	n	n	77.7	n
COc1cccc(/C=N/NC(=O)c2cc(-c3ccc(C)cc3)n[nH]2)c1O	62	n	79	n
COCCNC(=O)NC(=O)COC(=O)C1CC(=O)N(c2ccc3c(c2)OCCO3)C1 (configuration not stated)	n	n	n	n
c1cc(-n2cnc3c(NCCN4CCOCC4)nc(Nc4ccc(N5CCOCC5)cc4)nc32)cs1	n	n	62	n
Cc1ccc2nc(Nc3cccc(C(=O)Nc4ccc(O)cc4)c3)nc(-c3ccccc3)c2c1	n	n	50.2	n
COc1ccc2c(c1)C1C=CCC1C(c1ccc(C(=O)O)cc1)N2 (configuration not stated)	52.0	n	n	n
COc1cc(C=Nc2ccc(F)cc2)ccc1OC(C)=O	n	n	n	n
Cc1nc(C)n(-c2ccc(Nc3nccc(-c4ccc5ccccc5c4)n3)cc2)n1	n	n	n	n
CCOc1ccccc1N(CC(=O)Nc1ccc(F)cc1)S(=O)(=O)c1ccccc1	n	n	n	n
COc1ccc(NC(=S)Nc2ccc(S(N)(=O)=O)cc2)c(OC)c1	n	n	n	n
Cc1nc2cc(NC(=O)N3c4ccccc4CC3C)ccc2n1C (configuration not stated)	n	n	37.1	n
CC1(C(=O)O)CCC(C(=O)Nc2ccc(Nc3ccccc3)cc2)C1(C)C (configuration not stated)	n	n	n	n
Cc1cccc(NC(=O)Cn2c(C)nc3sc(C)c(C)c3c2=O)c1	n	n	n	n
SMILES	MITF inh	GPR151 ag	TEAD-YAP inh	FBW7 activator
CC1CC(C)CN(CCC(=O)Nc2ccccc2F)C1 (configuration not stated)	n	n	n	n
O=C(O)c1cc(-c2ccc3c(c2)OCO3)nc2cc3c(cc12)OCCO3	n	n	32.3	n
O=C(Cc1ccccc1)n1nc(-c2cccnc2)nc1NCc1ccccc1	n	n	n	n
COc1ccc(-c2nnc(SCC(=O)c3ccc[nH]3)o2)cc1	n	n	39	n
CC(=O)c1cccc(NC(=O)CCCC(=O)Nc2cccc(C(C)=O)c2)c1	n	n	n	n
Cc1nc(C(C)NC(=O)c2cc(COc3ccc(F)cc3F)on2)cs1 (configuration not stated)	n	n	n	2.0
O=[N+]([O-])c1cc(CN2CCN(c3cccc(C(F)(F)F)c3)CC2)c2cccnc2c1O	100	n	n	n
COC(=O)c1ccc(NC(=O)c2cc(OC)c(OC)c(OC)c2)cc1	n	n	59	n
Cc1ccccc1C(=O)NC(C)c1nnc2n1CCN(CC(C)(C)C)CC2 (configuration not stated)	n	n	n	n
CNC(=O)/C(C#N)=C/c1c(Oc2ccc(F)cc2)nc2c(C)cccn2c1=O	n	n	n	n
COc1ccc(OC)c(C2CC(=O)c3c([nH]c(C(=O)OCCOC(C)C)c3C)C2)c1 (configuration not stated)	n	n	45.1	n
CC1(C)CC(N2CCCC2)=CC(=[N+]2CCCCC2)C1	n	n	70.1	n
CCOc1cccc2c1OC(c1ccc(OC)cc1)N1N=C(c3cccc(OC)c3)CC21 (configuration not stated)	n	n	46.9	n
COc1ccc(C(=O)Nc2ccc3c4c(cccc24)CC3)cc1	n	n	n	n
O=C(NCc1cccs1)Nc1ccccc1	n	n	n	n
COc1cccc(Cn2c(=O)n(CCCCC(=O)NCc3ccco3)c(=O)c3ccccc32)c1	n	n	48	n
Cc1cc(NC(=O)COC(=O)c2c(F)cccc2Cl)no1	n	n	n	n
O=C(c1cnc(N2CCN(c3ncccn3)CC2)c2ccccc12)N1CCCC1	n	n	n	n
C=CCOC(=O)c1[nH]c2c(c1C)C(=O)CC(c1cc(OC)c(OC)c(OC)c1)C2 (configuration not stated)	n	n	43	n
CCOC(=O)CSc1nc2sc3c(c2c(=O)n1C1CCCCC1)CCN(C)C3	n	n	n	2.3
O=C(NC1CC1)c1ccc(-c2nc(NCCc3ccc(O)cc3)c3ncn(-c4ccsc4)c3n2)cc1	n	n	58	n
CCCCN1C(=O)C2C(C(=O)Nc3ccc(Cl)c(Cl)c3)C3C=CC2(O3)C1C(=O)NC1CCCCC1 (configuration not stated)	n	n	n	n
CCc1ccc(C2=CC(c3ccc(OC)c(OC)c3OC)n3ncnc3N2)cc1 (configuration not stated)	n	n	47	n
CCOC(=O)c1ccc2c(c1)[C@@H]1C=CC[C@@H]1[C@H](c1ccc(C(=O)O)cc1)N2	52	n	n	n
Cc1ccc(CNC(=O)CCc2nnc(C3(c4ccc(Cl)cc4)CCC3)o2)s1	n	n	n	n
SMILES	MITF inh	GPR151 ag	TEAD-YAP inh	FBW7 activator
COc1ccc(-c2coc3cc(OC)ccc3c2=O)cc1	n	n	n	n
Cc1ccc(NC(=O)c2cc([N+](=O)[O-])ccc2O)cc1	n	n	76	n
CCOC(=O)c1c(N)sc(C(=O)Nc2ccccc2)c1C	n	n	32	n
CC(C(=O)Nc1ccc(Br)cc1F)N1Cc2ccccc2C1=O (configuration not stated)	n	n	n	n
N=C1Cc2ccccc2N1CC(=O)c1ccc(Br)cc1	n	n	n	n
Cc1ccc(/C=N/NC(=O)c2ccc3c(c2)OCO3)c(O)c1	n	n	56	n
O=c1c(=NNc2ccccc2Cl)c(=O)c2ccccc12	n	n	57.8	n
NC(=O)c1cccc(-c2ccnc(Nc3ccc(N4CCOCC4)cc3)n2)c1	n	n	n	n
COCCNC(=O)c1cc(-c2cccs2)nc2ccccc12	n	n	n	n
O=C(CN1C(=O)c2ccc(Br)cc2C1=O)OCc1c(F)cccc1Cl	n	n	n	n
Clc1ccc(OCCN2CCNCC2)c2ccccc12	n	n	n	n
Cc1nc2ccccc2n1CC(O)COc1ccc(C(C)C)cc1 (configuration not stated)	n	n	48	n
O=C(c1ccco1)N(CCCO)Cc1cc2cc3c(cc2[nH]c1=O)OCO3	n	n	n	n

Screening data: PubChem BioAssay, The Scripps Research Institute Molecular Screening Center
